From PubChem BioAssay
CD11b adhes inh: inhibitors of human CD11b/CD18 binding to fibrinogen; K562 CD11b/CD18 adhesion to fibrinogen, ATPlite luminescence; Mn2+ added to activate the integrin; actives 0.54% (n = 93,000); inhibition, % at 10 µM; P05107+P11215;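 active = primary inhibition of 50% or more at 10 µM, then 40% or more on retest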
Target sequence (P05107 whole entry, looked up, other chains not shown): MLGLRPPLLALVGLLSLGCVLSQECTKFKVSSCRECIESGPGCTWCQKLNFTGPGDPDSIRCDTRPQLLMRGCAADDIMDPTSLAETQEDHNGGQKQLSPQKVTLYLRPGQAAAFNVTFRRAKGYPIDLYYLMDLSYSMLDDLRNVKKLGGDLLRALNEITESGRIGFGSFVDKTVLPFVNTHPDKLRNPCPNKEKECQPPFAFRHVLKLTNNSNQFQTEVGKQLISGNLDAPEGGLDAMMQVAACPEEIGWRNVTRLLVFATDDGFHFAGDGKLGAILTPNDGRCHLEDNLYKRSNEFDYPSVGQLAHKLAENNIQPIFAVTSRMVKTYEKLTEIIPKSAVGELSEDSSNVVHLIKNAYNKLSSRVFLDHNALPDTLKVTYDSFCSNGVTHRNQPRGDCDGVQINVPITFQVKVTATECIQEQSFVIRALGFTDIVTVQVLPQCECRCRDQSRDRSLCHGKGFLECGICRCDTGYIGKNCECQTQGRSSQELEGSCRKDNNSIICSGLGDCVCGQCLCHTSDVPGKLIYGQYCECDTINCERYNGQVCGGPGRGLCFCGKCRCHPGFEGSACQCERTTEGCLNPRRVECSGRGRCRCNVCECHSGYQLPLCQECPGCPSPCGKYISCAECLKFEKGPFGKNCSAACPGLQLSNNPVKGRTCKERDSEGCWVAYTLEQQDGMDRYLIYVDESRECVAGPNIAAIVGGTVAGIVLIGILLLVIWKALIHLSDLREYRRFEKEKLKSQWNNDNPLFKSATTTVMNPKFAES
CYP2C9 act: CYP2C9 (human) activation; P11712; recombinant CYP2C9, luciferin-H conversion, luminescence; active compounds read high; factor 1 = untreated enzyme, 0 = blocked; activation factor at 5 µM; actives 1.4% (n = 96,000);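 active = activation factor of 2 or more for CYP2C9 at a 5 µM dose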;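 note: 0 = sulfaphenazole-blocked wells and 1 = vehicle-only wells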
CYP2C9 inh: inhibitors of human CYP2C9; inhibition, % at 5 µM; P11712; actives 20% (n = 96,000); CYP2C9 Supersomes, luciferin-H conversion, luminescence; AID 777;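 active = blocking of liver enzyme CYP2C9 beyond about 50% at 5 µM, limit read from the data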
CYP2C19 activ: activators of human cytochrome P450 2C19 | recombinant CYP2C19, luciferin-H EGE luminescence; active compounds read high; 0 = fully inhibited enzyme, 1 = untreated enzyme | activation factor at 5 µM | 96,000 tested, under 10 active;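 active = activation factor of at least 2 at 5 µM in the primary screen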;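 note: 0 = wells with 2.5 mM tranylcypromine and 1 = vehicle-only wells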
CD11b adhes enh: CD11b/CD18-fibrinogen binding enhancement | activation, % at 10 µM | K562 CD11b/CD18 adhesion to fibrinogen, ATPlite luminescence | actives 0.07% (n = 93,000) | AID 1499;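 active = 10 µM primary screen giving 50% or more activity, confirmed by 40% or more on retest at that dose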
CYP2C19 inhib: human CYP2C19 inhibition | AID 778 | actives 21% (n = 96,000) | CYP2C19 Supersomes, luciferin-H EGE luminescence, 30 min | P33261 | inhibition, % at 5 µM;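 active = CYP2C19 inhibition above a set limit at 5 µM in the primary screen, cut at about 50% in these data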;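 note: plate controls were negative control wells for no effect and 2.5 mM tranylcypromine positive control for full effect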
Starred values were filed as active, the others as inactive; nt = no result shown. An excerpt weighted towards active compounds, which were near 28% of everything screened.

SMILES | CD11b adhes inh | CYP2C9 act | CYP2C9 inh | CYP2C19 activ | CD11b adhes enh | CYP2C19 inhib
Cc1ccc(NC(=O)CN(C)C(=O)CCCN2C(=O)c3ccccc3C2=O)cc1 | 8 | 0.8 | 21 | 0.8 | 0 | 22
COc1cc([N+](=O)[O-])ccc1NC(=O)C[n+]1ccccc1C | nt | 0.9 | 8 | 0.9 | nt | 5
COc1ccc2c(CN(C)c3ccccc3)cc(=O)oc2c1 | 18 | 0.6 | 36 | 0 | -1 | 97*
Cc1cc2c(cc1C)NC(c1nc3ccccc3[nH]1)C1=C(CC(C)(C)CC1=O)N2 (stereo not drawn) | nt | 1 | -4 | 1 | nt | -4
O=c1c2ccccc2c(C=NCCCN2CCOCC2)c(O)n1Cc1ccccc1 | 27 | 0.3 | 71* | 0.4 | 3 | 65*
O=C(Nc1ccc(N2CCOCC2)cc1)C1CCCN(S(=O)(=O)c2cccc(C(F)(F)F)c2)C1 (stereo not drawn) | 12 | 0.9 | 12 | 0.4 | 10 | 63*
COC(=O)c1cn(N(C)c2ncc(C(F)(F)F)cc2Cl)c(=O)c2ccccc12 | -7 | 0 | 100* | 0 | 0 | 98*
CCOC(=O)C1CCCN(C(=O)CSc2nccn2C)C1 (stereo not drawn) | -8 | 0.8 | 15 | 0.4 | -3 | 55*
N#CC1=C(S)N=C(N)C(c2nc(-c3ccccc3)cs2)C12CCCCC2 (stereo not drawn) | 2 | 0.3 | 67* | 0.4 | -2 | 60*
Cc1nc(N2CCN(Cc3ccccc3)CC2)nc2c1C(=O)CC(C)C2 (stereo not drawn) | 15 | 0.2 | 77* | 0.4 | 0 | 61*
COc1ccc(C2NC(=S)N3C(c4ccc(OC)cc4)NC(=S)N23)cc1 (stereo not drawn) | -30 | 0.7 | 28 | 0.5 | 1 | 51*
Cn1c(-n2c(CCCN3C(=O)c4ccccc4C3=O)nc3ccccc3c2=O)nc2ccccc21 | -1 | 0.4 | 64* | 0.5 | -2 | 46
CCn1c(=O)n(CC)c2cc(S(=O)(=O)NCCOc3ccccc3)c(C)cc21 | 0 | 0.3 | 72* | 0.5 | 2 | 51*
COc1ccccc1N1CCN(C(c2ccccn2)c2nnnn2C2CCCCC2)CC1 (stereo not drawn) | 9 | 0.5 | 49 | 0.6 | 6 | 42
COc1cccc(-c2nc(CS(=O)(=O)CC(=O)N3CCc4ccccc43)c(C)o2)c1 | 10 | 1.2 | -18 | 0.8 | -2 | 21
CN(C(=O)Nc1ccc(S(=O)(=O)N(C)C)cc1)C1CCCCC1 | 23 | 1.1 | -14 | 1.1 | -4 | -8
COc1ccc(C(=O)NCCSCc2ccco2)cc1OC | -3 | 1.1 | -6 | 0.6 | -3 | 37
CC1C(=O)CC(c2ccccc2)NC1c1ccccc1 (stereo not drawn) | -45 | 0.7 | 33 | 0.2 | -1 | 82*
C=CCN(C(=O)COc1ccccc1)c1nnc(-c2ccncc2)s1 | -13 | 0.5 | 52* | 0.1 | 1 | 87*
COC(=O)NCCOc1cc(C)ccc1C | -26 | 1.1 | -11 | 0.8 | 6 | 21
O=C(CN1CCN(Cc2ccccc2)CC1)N/N=C/c1c[nH]c2ccccc12 | -11 | nt | nt | nt | 9 | nt
COc1ccc(OC)c(C2NC(=O)NC(C)=C2C(=O)Nc2ccc(C)cc2C)c1 (stereo not drawn) | 72 | 0.8 | 24 | 0.6 | -2 | 44
COC(=O)C1=[N+]([O-])OC(C(=O)OC)C1c1c[nH]c2ccccc12 (stereo not drawn) | 5 | 0.9 | 13 | 0.8 | -4 | 21
CC(=O)Nn1c(C)nnc1-n1nc(C)cc1C | 5 | 0.8 | 24 | 0.9 | 2 | 11
CCN1C(=O)/C(=C\c2cn(CCC#N)nc2-c2ccc(F)cc2)SC1=S | 0 | nt | nt | nt | 15 | nt
SMILES | CD11b adhes inh | CYP2C9 act | CYP2C9 inh | CYP2C19 activ | CD11b adhes enh | CYP2C19 inhib
Cc1ccc(S(=O)(=O)C(C#N)c2nc3ccccc3nc2OC(C)C)cc1 (stereo not drawn) | nt | 0.7 | 27 | 1 | 0 | 1
CC(=O)N1c2ccccc2N(Cc2ccc(C)cc2C)C(=O)C1(C)C | 5 | 0.2 | 81* | 0.1 | 3 | 95*
CCOc1ccc(C(=O)c2ccc(OCC)c(N)c2)cc1N | 2 | 0.6 | 43 | 0.2 | -3 | 76*
CN(C)S(=O)(=O)c1cccc(NC(=S)Nc2cc(Cl)cc(Cl)c2)c1 | 100* | 0.6 | 38 | 0.5 | -6 | 45
CCOc1ccccc1CN1CCN(S(=O)(=O)CC)CC1 | -6 | 0.9 | 9 | 0.6 | -4 | 38
CCOC(=O)N1CCN(c2ncnc3c2oc2nc(C(C)C)c4c(c23)CCC4)CC1 | 9 | 0.4 | 65* | 0.1 | -2 | 86*
COCc1cc(C)nc(NC2CCCCC2)c1C#N | 14 | 1 | 4 | 1 | -2 | -4
COc1ccc(C(=O)Nn2c(SCC(=O)N3CCC(C)CC3)nc3ccccc3c2=O)cc1 | nt | 0.1 | 86* | 0.6 | nt | 39
CCOc1ccc(C(=O)/C=C/c2ccccc2C(F)(F)F)cc1 | -7 | 1.3 | -27 | 0.8 | 2 | 16
O=C(OCc1nnc(-c2ccccc2)o1)c1ccc2c(c1)OCCO2 | nt | 0.4 | 58* | 0.6 | nt | 39
O=C1N/C(=N\N=C\c2cccs2)SC1Cc1cccc(Cl)c1Cl (stereo not drawn) | 28 | nt | nt | nt | 7 | nt
COc1cc(C2N(c3ccccc3)CCN2c2ccccc2)cc(OC)c1OC | 10 | 0.6 | 41 | 0.3 | -3 | 75*
COc1ccc(CCc2nc(-c3ccc(-n4cccc4)cc3)no2)cc1 | 62* | 1.1 | -7 | 1.2 | 12 | -19
CSc1ncc(Cl)c(C(=O)Nc2sc3c(c2C(=O)NCc2ccco2)CCCC3)n1 | -9 | 0.7 | 28 | 0.9 | 18 | 5
Clc1ccc2nc(-c3ccc(Br)s3)cn2c1 | 12 | 0.7 | 29 | 0.5 | -8 | 47
COC(=O)CNC(=O)CSc1nc(N)cc(=O)[nH]1 | 12 | 0.9 | 13 | 1.1 | -3 | -12
CCc1cc2ccc(C)cc2nc1SCC(=O)c1ccc(NC(C)=O)cc1 | nt | 0.1 | 92* | 0.4 | nt | 63*
COc1ccc2[nH]c(C)c(C(=O)CN3CCc4cc(OC)c(OC)cc4C3)c2c1 | 0 | 0.6 | 42 | 0.9 | -1 | 6
N#Cc1nc(COc2ccc(Br)cc2)oc1N1CCCC1 | -13 | 0.4 | 65* | 0 | 4 | 99*
Cn1c(SCC(=O)Nc2ccc3c(c2)OCCO3)nnc1-c1ccco1 | 8 | 0.4 | 63* | 0.5 | 4 | 52*
COCCn1c(SCC(=O)NCc2ccco2)nc2cccnc21 | -4 | 1.1 | -8 | 0.5 | 1 | 54*
O=C(NC(Cc1c[nH]c2ccccc12)C(=O)O)c1ccccc1 (stereo not drawn) | -5 | 0.7 | 34 | 0.9 | -1 | 7
COC(=O)c1cc(CNC(=O)c2cccc(Cl)c2)ccc1OC | -11 | nt | nt | nt | -2 | nt
